Experimental data reported in PubChem BioAssay.
Results filed as inconclusive are left out. Activity calls are given as the source filed them.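 The calls were made as follows, unless noted: active = normalized viability below 100% at a tested concentration; inactive = the rest.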

Key:
[1] = viability loss in pontine glioma line – cell-based, SU-DIPG-XVII, MIPE5.0, CellTiter-Glo, qHTS, dose response (AID 1347060; cut-off not given, nearly all actives have AC50 up to about 26 µM;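 as to AC50: cells exposed to compound for 48 hours before viability readout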); details: CellTiter-Glo ATP luminescence
[2] = viability loss in pontine glioma line – cell-based, SU-DIPG-XIII, MIPE4.0, CellTiter-Glo, qHTS, dose response (AID 1347061; cut-off not given, nearly all actives have AC50 up to about 37 µM;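 also: cells exposed to compound for 48 hours before readout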); details: CellTiter-Glo ATP luminescence
[3] = viability loss in pontine glioma line – cell-based, JHH-DIPG-1, MIPE4.0, CellTiter-Glo, qHTS, dose response (AID 1347062; cut-off not given, nearly all actives have AC50 up to about 27 µM;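 as to AC50: cells exposed to compound for two days before readout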); details: JHH-DIPG-1 viability, CellTiter-Glo ATP luminescence
[4] = viability loss in pontine glioma line – cell-based, SU-DIPG-IV, MIPE4.0, CellTiter-Glo, qHTS, dose response (AID 1347063; cut-off not given, nearly all actives have AC50 up to about 30 µM;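 also: compound exposure lasted 48 hours before the viability readout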); details: CellTiter-Glo ATP luminescence
[5] = growth inhibition of DIPG cells – cell-based, MIPE4.0 library, CellTiter-Glo luminescence, qHTS (AID 1347066; cut-off not given, nearly all actives have AC50 up to about 30 µM;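 also: cells exposed to compound for 48 hours before readout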); details: SU-DIPG-VI viability, CellTiter-Glo ATP luminescence
[6] = growth inhibition of DIPG cells – cell-based, MIPE5.0 library, qHTS (AID 1347068; cut-off not given, nearly all actives have IC50 up to about 30 µM;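 as to IC50: cells exposed to compound for 48 hours before viability readout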); details: SU-DIPG-XXV viability
[7] = JHH-DIPG-1 glioma cell viability, MIPE5.0 library, CellTiter-Glo luminescence, qHTS (AID 1347067; cut-off not given, nearly all actives have AC50 up to about 26 µM;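 also: cells exposed to compound for 48 hours before readout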); details: JHH-DIPG-1 glioma viability, CellTiter-Glo ATP luminescence
[8] = viability loss in pontine glioma line – cell-based, SU-DIPG-XIII, MIPE5.0, CellTiter-Glo, qHTS, dose response (AID 1347064; cut-off not given, nearly all actives have AC50 up to about 23 µM;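 as to AC50: cells exposed to compound for 48 hours before the viability read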); details: CellTiter-Glo ATP luminescence
[9] = viability loss in pontine glioma line – cell-based, SU-DIPG-XXV, MIPE5.0, CellTiter-Glo, qHTS, dose response (AID 1347065; cut-off not given, nearly all actives have AC50 up to about 26 µM;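 also: cells exposed to compound for 48 hours before ATP readout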); details: CellTiter-Glo ATP luminescence
[10] = compounds altering HSF1 focus formation in cells – imaging, Selleck Cancer Library (AID 1347162; in the data active = plate-normalised HSF1 focus index below about 0.46); details: human cells, HSF1 nuclear foci imaging, at 10 µM; SSMD: measured here: HSF1 foci SSMD mean; cell count: measured here: cell number; plate-normalised HSF1 focus index: stronger effect = lower value
[11] = viability loss with induced miR-34 in A549 – imaging, A549 dox-inducible miR-34, nuclei and caspase counts, primary screen (AID 1347080;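 active = compounds whose cell count with miR-34 switched on is under 0.7 times the count with it off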); details: A549 miR-34 inducible, Hoechst nuclei count, 48 h
[12] = MELAS cybrid and Rieske KO viability enhancers – cell-based, MELAS cybrids, Rieske KO mouse fibroblasts, CellTiter-Glo, primary screen (AID 1508586;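 active = mean z-score across replicates of 1.96 or higher in either the MELAS or the Rieske mutant cell line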;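 also: z relative to plate mean and SD of compound and empty wells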); details: low glucose
[13] = drug combination growth inhibition, ovarian cancer – cell-based, oncology-focused library, rucaparib conditional, profiling panel (AID 1508598); details: patient-derived ovarian cancer cells, CellTiter-Glo viability, 144 h, stronger effect = lower value
[14] = stronger effect = lower value, cell number ratio, induced over uninduced
[15] = measured here: relative caspase fold change +Dox/-Dox
[16] = measured here: total cells with miR-34 induction, stronger effect = lower value
[17] = measured here: total cells without miR-34 induction
[18] = MELAS cybrid survival, CellTiter-Glo 48 h, stronger effect = higher value
[19] = Rieske KO mouse fibroblast survival, CellTiter-Glo 72 h

C[N+](C)([O-])CCNc1ccc(NCC[N+](C)(C)[O-])c2c1C(=O)c1c(O)ccc(O)c1C2=O
active: AC50 [1] 9.34 µM | IC50 [6] 1.32 nM
inactive: outcome [2] | outcome [3] | outcome [4] | outcome [5]

CC(C)(O)CCc1ccc(OCc2cc(-c3cccc(OC(F)F)c3)c3ncccc3c2)cc1
inactive: outcome [2] | outcome [3] | outcome [4] | outcome [5]
active: AC50 [1] 23.5 µM | AC50 [7] 23.5 µM

C[C@]12CC[C@H](O)CC1=CC[C@@H]1[C@@H]2CC[C@]2(C)C(c3cccnc3)=CC[C@@H]12
inactive: outcome [1] | outcome [2] | outcome [3] | outcome [8] | outcome [9] | outcome [5] | outcome [7] | plate-normalised HSF1 focus index [10] 1.06
1.68: SSMD [10]
7310: cell count [10]

C[C@@H]1C(=O)OC2[C@H](O)[C@]34[C@H]5C[C@@H](C(C)(C)C)[C@]36[C@@H](OC(=O)[C@@H]6O)O[C@@]4(C(=O)O5)[C@]21O (some centres undefined)
inactive: outcome [1] | outcome [2] | outcome [3] | outcome [8] | outcome [9] | outcome [5] | outcome [7] | outcome [6]

CC(C)(C)OC(=O)CN(Cc1ccc(Cl)cc1)Cc1ccc([N+](=O)[O-])s1
active: AC50 [1] 18.6 µM | AC50 [8] 16.6 µM | AC50 [9] 11.8 µM
inactive: outcome [2] | outcome [3] | outcome [5] | outcome [6]

Cn1cc(-c2ccc3ncc(Cc4ccc5ncccc5c4)n3n2)cn1
inactive: outcome [1] | outcome [2] | outcome [3] | outcome [8] | outcome [9] | outcome [5] | outcome [7] | outcome [6] | fold change [11, 14] 0.865 | z-score [12, 18] -0.376
10000: cell count [11, 17]
8680: cell count [11, 16]
0.902: fold change [11, 15]
0.544: z-score [12, 19]

Cn1c(CNc2ccc(C(=N)N)cc2)nc2cc(C(=O)N(CCC(=O)O)c3ccccn3)ccc21
inactive: outcome [1] | outcome [2] | outcome [3] | outcome [8] | outcome [9] | outcome [5] | outcome [6]

C[C@@]1(c2cc(-c3cncnc3)c(F)cc2F)CCSC(N)=N1
9680: cell count [11, 17]
1.05: fold change [11, 15]
inactive: outcome [1] | outcome [8] | outcome [9] | outcome [5] | outcome [7] | outcome [6] | fold change [11, 14] 0.883 | z-score [12, 18] -0.425
active: AC50 [2] 14.8 µM | AC50 [3] 14.8 µM
0.36: z-score [12, 19]
8550: cell count [11, 16]

O=C(CCCCCCC(=O)Nc1cccnc1)NO
inactive: plate-normalised HSF1 focus index [10] 1.07
active: AC50 [1] 8.33 µM | AC50 [2] 9.35 µM | AC50 [3] 7.43 µM | AC50 [8] 5.9 µM | AC50 [9] 7.42 µM | AC50 [7] 3.32 µM
7080: cell count [10]
1.14: SSMD [10]

COc1nc(C)cnc1NS(=O)(=O)c1cccnc1-c1ccc(-c2nnco2)cc1
8800: cell count [11, 17]
active: viability ([13]; at 0.00488 µM, OCI-C5x cells, with rucaparib 10 µM, 100% = cells with rucaparib alone) 98.1% | viability ([13]; at 1.25 µM, OCI-C5x cells, with rucaparib 10 µM, 100% = cells with rucaparib alone) 97.7% | viability ([13]; at 5 µM, OCI-P5x cells, with rucaparib 20 µM, 100% = cells with rucaparib alone) 99%
2.08: SSMD [10]
7220: cell count [10]
8060: cell count [11, 16]
0.676: z-score [12, 19]
0.943: fold change [11, 15]
inactive: outcome [1] | outcome [2] | outcome [3] | outcome [8] | outcome [9] | outcome [5] | outcome [7] | outcome [6] | fold change [11, 14] 0.916 | plate-normalised HSF1 focus index [10] 1.13 | z-score [12, 18] -0.393 | viability ([13]; at 0.000305 µM, OCI-C5x cells, with rucaparib 10 µM, 100% = cells with rucaparib alone) 110% | viability ([13]; at 0.000305 µM, OCI-C5x cells, without rucaparib) 112% | viability ([13]; at 0.000305 µM, OCI-P5x cells, with rucaparib 20 µM, 100% = cells with rucaparib alone) 102% | viability ([13]; at 0.000305 µM, OCI-P5x cells, without rucaparib) 109% | viability ([13]; at 0.00122 µM, OCI-C5x cells, with rucaparib 10 µM, 100% = cells with rucaparib alone) 108% | viability ([13]; at 0.00122 µM, OCI-C5x cells, without rucaparib) 117% | viability ([13]; at 0.00122 µM, OCI-P5x cells, with rucaparib 20 µM, 100% = cells with rucaparib alone) 106% | viability ([13]; at 0.00122 µM, OCI-P5x cells, without rucaparib) 109% | viability ([13]; at 0.00488 µM, OCI-C5x cells, without rucaparib) 114% | viability ([13]; at 0.00488 µM, OCI-P5x cells, with rucaparib 20 µM, 100% = cells with rucaparib alone) 104% | viability ([13]; at 0.00488 µM, OCI-P5x cells, without rucaparib) 109% | viability ([13]; at 0.0195 µM, OCI-C5x cells, with rucaparib 10 µM, 100% = cells with rucaparib alone) 111% | viability ([13]; at 0.0195 µM, OCI-C5x cells, without rucaparib) 110% | viability ([13]; at 0.0195 µM, OCI-P5x cells, with rucaparib 20 µM, 100% = cells with rucaparib alone) 100% | viability ([13]; at 0.0195 µM, OCI-P5x cells, without rucaparib) 108% | viability ([13]; at 0.0781 µM, OCI-C5x cells, with rucaparib 10 µM, 100% = cells with rucaparib alone) 103% | viability ([13]; at 0.0781 µM, OCI-C5x cells, without rucaparib) 113% | viability ([13]; at 0.0781 µM, OCI-P5x cells, with rucaparib 20 µM, 100% = cells with rucaparib alone) 104% | viability ([13]; at 0.0781 µM, OCI-P5x cells, without rucaparib) 110% | viability ([13]; at 0.313 µM, OCI-C5x cells, with rucaparib 10 µM, 100% = cells with rucaparib alone) 105% | viability ([13]; at 0.313 µM, OCI-C5x cells, without rucaparib) 112% | viability ([13]; at 0.313 µM, OCI-P5x cells, with rucaparib 20 µM, 100% = cells with rucaparib alone) 103% | viability ([13]; at 0.313 µM, OCI-P5x cells, without rucaparib) 108% | viability ([13]; at 1.25 µM, OCI-C5x cells, without rucaparib) 112% | viability ([13]; at 1.25 µM, OCI-P5x cells, with rucaparib 20 µM, 100% = cells with rucaparib alone) 104% | viability ([13]; at 1.25 µM, OCI-P5x cells, without rucaparib) 111% | viability ([13]; at 5 µM, OCI-C5x cells, with rucaparib 10 µM, 100% = cells with rucaparib alone) 106% | viability ([13]; at 5 µM, OCI-C5x cells, without rucaparib) 116% | viability ([13]; at 5 µM, OCI-P5x cells, without rucaparib) 106%

Cc1c(Cn2c(C)nc3c(C(=O)O)cc(N4CCOCC4)cc32)cccc1C(F)(F)F
8050: cell count [11, 16]
8880: cell count [11, 17]
inactive: outcome [1] | outcome [2] | outcome [3] | outcome [8] | outcome [9] | outcome [5] | outcome [7] | outcome [6] | fold change [11, 14] 0.907 | z-score [12, 18] -0.351
0.358: fold change [11, 15]
0.912: z-score [12, 19]
